# Values joined by “and” are separate entries in the source; they are usually repeats but may differ in a detail not shown here. Equal values may be shown once. A structure can be active in one record and inactive in another. Active and inactive are the calls of the source. How the source made its calls: active means hit-call score of the fitted dose curve at least 0.9, where 1 is the maximum; inactive means score below 0.9.
# Experiment: APR_HepG2_MitoMembPot_72hr: Apredica 72-hour HepG2 Assay for Mitochondrial Membrane Potential (AID 2282917)
# Settings: imaging, actives raise or lower the signal
# Method: APR_HepG2_72hr is a cell-based, multiplexed-readout assay that uses HepG2, a human liver cell line, with measurements taken at 72 hours after chemical dosing in a 384-well plate.APR_HepG2_MitoMembPot_72hr is one of 10 assay component(s) measured or calculated from the APR_HepG2_72hr assay. It is designed to make measurements of dye binding, a form of membrane potential reporter, as detected with fluorescence intensity signals by HCS Fluorescent Imaging technology.Data from the assay component APR_HepG2_MitoMembPot_72hr was analyzed into 1 assay endpoint. This assay endpoint, APR_HepG2_MitoMembPot_72hr, was analyzed with bidirectional fitting relative to DMSO as the negative control and baseline of activity. Using a type of membrane potential reporter, gain or loss-of-signal activity can be used to understand changes in the signaling. Furthermore, this assay endpoint can be referred to as a primary readout, because this assay has produced multiple assay endpoints where this one serves a signaling function. To generalize the intended target to other relatable targets, this assay endpoint is annotated to the cell morphology intended target family, where the subfamily is organelle conformation.
# Cells were treated with dimethyl sulfoxide (DMSO) as a solvent control at a final concentration of 0.5% v/v or with compounds in DMSO with a resulting final DMSO concentration of 0.5% v/v. Compound treatment was done at concentrations of 0.39, 0.78, 1.56, 3.12, 6.24, 12.5, 25, 50, 100, and 200 uM in duplicate on each plate. Cells were treated with compounds for 1, 24, or 72 hr. Carbonyl […] m-chloro-phenylhydrazone (CCCP) and taxol were used as positive controls for mitochondrial function and cytoskeletal stability, respectively; DMSO served as the negative control for this experiment. Cells were fixed by the direct addition of 50 uL formaldehyde in Hank's Balanced Salt Solution (HBSS) to a final concentration of 3.7%. After incubation in the fixation medium for 30 min at room temperature (293-298 K), cells were rinsed twice with HBSS and treated with cell permeabilization buffer (16 uL of 0.5% Triton X-100) for 10 min at room temperature (293-298 K) before labeling. For mitochondrial membrane potential and mitochondrial measurements, pre-fixed cells were incubated with 50 uL of MitoTracker Red CMXRos (Invitrogen) at a concentration of 250 nM for 30 min before fixation. In the remaining cases, post-fixed cells were labeled by incubation with a multiplexed mixture of primary antibodies in HBSS for 60 min at room temperature (293-298 K) to detect immunoreactivity of c-Jun (1:500), phospho-histone H3 (1:100), phospho-histone H2A.x (1:200), p53 (1:400), alpha-tubulin (1:200) and Hoechst 33342 (2 ug/mL). Cells were labeled for multiplexed imaging on two separate plates: a) Hoechst 33342, MitoTracker Red, phospho-histone H3, and alpha-tubulin, and b) Hoechst 33342, phospho-histone H2A.x, and c-Jun. A final rinse with HBSS (50 uL) was performed before analysis. The primary and secondary antibodies for the proteins were phospho-histone H3 (rabbit anti-phospho-histone H3 and FITC-donkey anti-rabbit IgG), phospho-histone H2A.x (mouse anti-phospho-histone H2A.x and FITC-donkey anti-mouse IgG), c-Jun (rabbit anti-phospho-c-Jun and Cy3-donkey anti-rabbit IgG), p53 (sheep anti-p53 and Cy5-donkey anti-sheep IgG), alpha-tubulin (mouse anti-alpha-tubulin and Cy5-donkey anti-mouse IgG). These antibodies are available as the CellCiphr HepG2 assay kit (Millipore).Digital images of each well were captured using a Cellomics ArrayScan VTI (Thermo Scientific Cellomics) (0.8 NA objective, 0.63x optical coupler, and XF-93 filter set) at 20x magnification. The images were acquired using the autofocus feature of the ArrayScan instrument, which entails the following steps. First, the camera focuses on channel 1 (Hoechst 33342), where nuclei are identified. Second, a Z offset of 1 um is used for capturing mitochondria (MitoTracker Red). […]
SMILES,AC50,outcome
O=C(Nc1ccc([N+](=O)[O-])cc1Cl)c1cc(Cl)ccc1O,1.06 µM (active),–
c1ccc(Nc2ccccc2)cc1,–,inactive
CCCN(CCC)c1c([N+](=O)[O-])cc(C(F)(F)F)c(N)c1[N+](=O)[O-],–,inactive
CCNc1nc(N)nc(Cl)n1,–,inactive
CC(C)(c1ccc(O)cc1)c1ccc(O)cc1,101 µM (active) and 81.5 µM (active) and 107 µM (active),inactive
CN(C)C(=O)Nc1ccc(Cl)c(Cl)c1,15.7 µM (active),–
COC(=O)c1ccccc1S(=O)(=O)NC(=O)Nc1nc(OC(F)F)cc(OC(F)F)n1,–,inactive
COC(=O)c1ccc(CNS(C)(=O)=O)cc1S(=O)(=O)NC(=O)Nc1nc(OC)cc(OC)n1,–,inactive
CCCN(CCC)C(=O)SCC,–,inactive
CCOC(=O)C(C)Oc1ccc(Oc2nc3ccc(Cl)cc3o2)cc1 (stereo not given),–,inactive
Cc1nn(C)c(Oc2ccccc2)c1C=NOCc1ccc(C(=O)OC(C)(C)C)cc1,–,inactive
CC(=O)S[C@@H]1CC2=CC(=O)CC[C@]2(C)[C@H]2CC[C@@]3(C)[C@@H](CC[C@@]34CCC(=O)O4)[C@H]12,100 µM (active),–
CCCCCOC(=O)COc1cc(N2C(=O)C3=C(CCCC3)C2=O)c(F)cc1Cl,–,inactive
CCC(O)=C1C(=O)CC(C(=O)O)CC1=O (stereo not given),–,inactive
CCCOC(=O)NCCCN(C)C,–,inactive
COC(=O)c1ccccc1C(=O)O,–,inactive
CCN(Cc1c(F)cccc1Cl)c1c([N+](=O)[O-])cc(C(F)(F)F)cc1[N+](=O)[O-],–,inactive
CCCOC(=O)c1ccc(C(=O)OCCC)nc1,–,inactive
COC(=O)c1cccc(C)c1S(=O)(=O)NC(=O)Nc1nc(OCC(F)(F)F)nc(N(C)C)n1,1.33 µM (active),–
C#CCOC(=O)[C@@H](C)Oc1ccc(Oc2ncc(Cl)cc2F)cc1,–,inactive

SMILES,AC50,outcome
CCCCC(CC)CN1C(=O)C2C3C=CC(C3)C2C1=O (stereo not given),–,inactive
COc1c(Cl)ccc(Cl)c1C(=O)O,–,inactive
CSC(=O)c1cccc2nnsc12,–,inactive
CC(C)CCCCCCc1ccc(O)cc1,–,inactive
OB(O)O,–,inactive
COC(=O)CSc1cc(N=c2sc(=O)n3n2CCCC3)c(F)cc1Cl,–,inactive
c1ccc2[nH]c(-c3cscn3)nc2c1,–,inactive
CCC(C)OC(=O)N1CCCCC1CCO (stereo not given),–,inactive
C=CCOC(Cn1ccnc1)c1ccc(Cl)cc1Cl (stereo not given),–,inactive
CCCCOC(=O)[C@@H](C)Oc1ccc(Oc2ccc(C(F)(F)F)cn2)cc1,–,inactive
CCCCC(CC)COC(=O)c1ccccc1C(=O)O (stereo not given),–,inactive
COCCO,–,inactive
C#C[C@]1(O)CC[C@H]2[C@@H]3CCC4=CC(=O)CC[C@@H]4[C@H]3CC[C@@]21CC,–,inactive
N[C@@H](Cc1cc(I)c(Oc2ccc(O)c(I)c2)c(I)c1)C(=O)O,–,inactive
Oc1ccc(C(c2ccc(O)cc2)C(Cl)(Cl)Cl)cc1,–,inactive
CCN(CC)C(=O)c1cccc(C)c1,–,inactive
CCOC(=O)c1ccc(O)cc1,–,inactive
O=C(c1ccccc1)C1CCCCC1,–,inactive
CC(=O)[C@H]1CC[C@H]2[C@@H]3CCC4=CC(=O)CC[C@]4(C)[C@H]3CC[C@]12C,–,inactive

# Reference: PubChem BioAssay (EPA / NIEHS)
